Screening results from PubChem.
Sampled rows, rich in hits. Any-hit rate of the full collection: about 4.5%.
PrP 5UTR inh: inhibition of PrP 5' UTR reporter expression | cell-based PrP 5' UTR mRNA reporter, plate reader | inhibition, % (no concentration beside the values) | 340,000 tested, 0.35% active | AID 488862; in the data active = inhibition above about 52%
PfHsp40 yeast: restores yeast growth despite PfHsp40 toxicity; S. cerevisiae expressing PfHsp40, growth rescue, ATP luminescence; growth rescue, % at 12.5 µM; 340,000 tested, 0.68% active; in the data active = growth rescue above about 28%, passing the limit was not always enough;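 note: yeast W303a lacking pdr1 and pdr3 grown in galactose medium; growth measured after three days at 30 °C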
FBA Mtb inh: inhibits M. tuberculosis FBA enzyme | P9WQA3 | purified M. tuberculosis FBA, fluorescence read-out | inhibition, % at 1 µM | 360,000 tested, 2.3% active | AID 588726; in the data active = inhibition above about 27%
Target sequence (P9WQA3 whole entry, looked up): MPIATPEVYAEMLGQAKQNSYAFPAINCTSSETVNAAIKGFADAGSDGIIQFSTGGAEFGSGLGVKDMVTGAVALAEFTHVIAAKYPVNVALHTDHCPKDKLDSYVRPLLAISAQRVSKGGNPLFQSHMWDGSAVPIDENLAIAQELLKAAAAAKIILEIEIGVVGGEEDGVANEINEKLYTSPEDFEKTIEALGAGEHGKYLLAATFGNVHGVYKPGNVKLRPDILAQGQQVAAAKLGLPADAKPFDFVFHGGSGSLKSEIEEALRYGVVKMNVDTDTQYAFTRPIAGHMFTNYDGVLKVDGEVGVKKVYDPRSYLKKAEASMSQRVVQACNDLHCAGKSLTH
BJeLR lethal: BJeLR cell viability loss; BJeLR (HRASV12) viability, CellTiter-Glo ATP luminescence, 48 h; inhibition, % (no concentration beside the values); 300,000 tested, 0.17% active; AID 1554; in the data active = inhibition above about 50%
PrPC surface inh: reduces human prion protein on the cell surface | inhibition, % at 13.8 µM | AID 720596 | cell surface PrPC, TR-FRET read-out | 370,000 tested, 0.43% active; in the data active = inhibition above about 24%
GDH-TPI inh: counter-screen for M. tuberculosis FBA inhibitors: GDH-TPI coupled enzymes; GDH-TPI coupled enzyme counterscreen, NADH absorbance; inhibition, % at 4.8 µM; 360,000 tested, 1.2% active; in the data active = inhibition above about 30%
Numbers stand for hits.

Screening CCCC1CCC2(CCCN2CCOC(=S)Nc2ccccc2)CC1 (stereo unspecified) returned PrPC surface inh inactive.
Screening COc1cc(C2Nc3ccccc3NC3=C2C(=O)CC(c2ccc(OC)c(OC)c2)C3)ccc1O (stereo unspecified) returned PrP 5UTR inh inactive, PfHsp40 yeast inactive, FBA Mtb inh inactive, BJeLR lethal inactive, PrPC surface inh inactive and GDH-TPI inh 43.8.
`CCOc1ccccc1N(C(=O)c1snc(C(N)=O)c1N)C(C(=O)NCc1ccccc1)c1ccc(O)cc1` (stereo unspecified) gave PrP 5UTR inh inactive, PfHsp40 yeast inactive, FBA Mtb inh inactive, BJeLR lethal inactive, PrPC surface inh inactive and GDH-TPI inh inactive.
COc1ccc(-c2cc(=O)c3c(O)cc(O)cc3o2)cc1 was read as PrP 5UTR inh inactive, PfHsp40 yeast inactive, FBA Mtb inh inactive, PrPC surface inh inactive and GDH-TPI inh 33.7.
`O=C(N/N=C\C=C\c1ccco1)c1cncc(Br)c1` gave PrP 5UTR inh inactive, PfHsp40 yeast inactive, FBA Mtb inh inactive, BJeLR lethal inactive, PrPC surface inh inactive and GDH-TPI inh 33.7.
CCCn1c(O)c(N=NC(=O)c2ccco2)c2ccccc21 was read as PrP 5UTR inh inactive, PfHsp40 yeast inactive, FBA Mtb inh inactive, BJeLR lethal inactive, PrPC surface inh inactive and GDH-TPI inh 33.
Screening Cc1ccc(S(=O)(=O)/N=C2/NC(=O)/C(=C\c3ccccc3)S2)cc1 returned PrP 5UTR inh inactive, PfHsp40 yeast inactive, FBA Mtb inh inactive, PrPC surface inh inactive and GDH-TPI inh 39.0.
Screening COc1ccc(/C=N\NC(=O)c2c(C)nc3ccc(Br)cn23)cc1 returned PrP 5UTR inh inactive, PfHsp40 yeast inactive, FBA Mtb inh inactive, BJeLR lethal inactive, PrPC surface inh inactive and GDH-TPI inh 42.8.
CCN(CC)S(=O)(=O)c1ccc(OC)c(NC(=O)/C=C/c2ccco2)c1 was read as PrP 5UTR inh inactive, PfHsp40 yeast inactive, FBA Mtb inh inactive, BJeLR lethal inactive, PrPC surface inh inactive and GDH-TPI inh 35.
COc1cc2c(cc1OC)-c1cc(N3CCCc4ccccc43)nc(=O)n1CC2 was read as PrP 5UTR inh inactive, PfHsp40 yeast inactive, FBA Mtb inh inactive, BJeLR lethal inactive, PrPC surface inh inactive and GDH-TPI inh inactive.
For CCOC(=O)c1sc(NC(=O)Cc2c(F)cccc2Cl)nc1C the results were PrP 5UTR inh inactive, PfHsp40 yeast inactive, FBA Mtb inh inactive, BJeLR lethal inactive, PrPC surface inh inactive and GDH-TPI inh inactive.
Screening COc1ccc(/C=C2\SC(=O)N(CCNC(=O)Cn3cnnn3)C2=O)cc1 returned PrP 5UTR inh inactive, PfHsp40 yeast inactive, FBA Mtb inh inactive, BJeLR lethal inactive and GDH-TPI inh inactive.
For CC1(CC(=O)N/N=C/c2cc(Br)c(O)cc2O)OCCO1 the results were PrP 5UTR inh inactive, PfHsp40 yeast inactive, FBA Mtb inh inactive, BJeLR lethal inactive, PrPC surface inh inactive and GDH-TPI inh 48.
`Cc1cc2oc(=O)cc(-c3ccccc3)c2c(C)c1-c1ccc(O)cc1` gave PrP 5UTR inh inactive, PfHsp40 yeast inactive, FBA Mtb inh inactive, PrPC surface inh inactive and GDH-TPI inh inactive.
For O=S1(=O)c2c(cccc2N2CC[C@@H](O)C2)O[C@@H]2CCN1C2 the results were PrPC surface inh inactive.
COC(=O)[C@]12C[C@H](CC(=O)NCCc3ccccc3OC)C(=O)N(CCc3ccc(OC)c(OC)c3)C1=C[C@H](COCc1ccccc1)O[C@@H]2C was read as PrPC surface inh inactive.
`C=CCN(CC=C)C(=S)NC(=O)c1ccc(C)c(Br)c1` gave PrP 5UTR inh inactive, PfHsp40 yeast 296, FBA Mtb inh inactive, BJeLR lethal inactive, PrPC surface inh inactive and GDH-TPI inh inactive.
CCOc1cc2[nH]c(=S)n(CCCN(CC)CC)c(=O)c2cc1OCC was read as PrP 5UTR inh inactive, PfHsp40 yeast inactive, FBA Mtb inh inactive, BJeLR lethal inactive, PrPC surface inh inactive and GDH-TPI inh inactive.
`O=c1c2cc3cccnc3nc2ncn1CCc1c[nH]c2ccccc12` gave PrPC surface inh inactive.
`COc1nc(NCCO)nc(Nc2ccc([N+](=O)[O-])cc2)n1` gave PrP 5UTR inh inactive, PfHsp40 yeast inactive, FBA Mtb inh inactive, BJeLR lethal inactive, PrPC surface inh inactive and GDH-TPI inh 31.
Screening CC1(c2nnnn2Cc2ccccc2)CCC(=O)N1CCc1ccccc1F (stereo unspecified) returned PrPC surface inh inactive.
